Measurements taken from PubChem BioAssay AID1779 (Sanford-Burnham Center for Chemical Genomics, 2009).
Out of some 290,000 compounds screened, about 160 (0.055%) were called active. The sample holds actives, similar compounds and a random draw of the others, so the mix is not that of the screen. No stated cut-off is given here; in the data, active means inhibition above about 50%; inactive means the rest.

molecular target: Tyrosine-protein phosphatase non-receptor type 22 (Homo sapiens) (UniProt Q9Y2R2); test: PTPN22 lymphoid phosphatase activity blockers – biochemical, fluorescence intensity, uHTS (AID 1779); conditions: recombinant LYP phosphatase, at 11.5 µM, active compounds read high;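 further: plate controls were vehicle with enzyme for no effect and no enzyme for full effect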
Sequence (Q9Y2R2 whole entry, looked up): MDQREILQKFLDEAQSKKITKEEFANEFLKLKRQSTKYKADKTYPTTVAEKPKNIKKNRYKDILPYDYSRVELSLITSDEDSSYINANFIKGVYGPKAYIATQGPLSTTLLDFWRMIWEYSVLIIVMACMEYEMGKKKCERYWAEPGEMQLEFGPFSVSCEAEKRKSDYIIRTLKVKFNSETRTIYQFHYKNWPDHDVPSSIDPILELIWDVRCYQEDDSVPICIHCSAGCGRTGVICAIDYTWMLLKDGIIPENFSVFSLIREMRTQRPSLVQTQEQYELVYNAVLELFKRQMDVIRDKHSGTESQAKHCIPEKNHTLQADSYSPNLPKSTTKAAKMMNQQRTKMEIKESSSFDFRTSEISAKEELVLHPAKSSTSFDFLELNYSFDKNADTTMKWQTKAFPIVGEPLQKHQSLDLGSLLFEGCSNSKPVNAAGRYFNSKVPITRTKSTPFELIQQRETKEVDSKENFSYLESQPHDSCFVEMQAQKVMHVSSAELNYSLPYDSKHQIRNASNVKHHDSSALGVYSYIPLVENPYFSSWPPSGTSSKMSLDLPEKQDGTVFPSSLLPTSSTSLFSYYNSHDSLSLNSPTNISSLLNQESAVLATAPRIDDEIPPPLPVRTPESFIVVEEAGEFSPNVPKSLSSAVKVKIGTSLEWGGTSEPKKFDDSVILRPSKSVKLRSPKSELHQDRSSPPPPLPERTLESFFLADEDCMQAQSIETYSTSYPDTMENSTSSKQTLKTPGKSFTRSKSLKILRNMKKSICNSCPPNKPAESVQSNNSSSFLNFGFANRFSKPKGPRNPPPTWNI

Compound	inhibition
N#CCN(CC#N)C(=O)C1c2ccccc2Oc2ccccc21	-3.9% (inactive)
CCOc1cc(/C=C(\C#N)C(=O)Nc2cccc(C(=O)O)c2)ccc1OCc1ccccc1Cl	-2.4% (inactive)
CC(C)CCNC(=O)c1ccc2c(SCC(=O)O)c3c(nc2c1)CCC3	-1.8% (inactive)
Cc1ccc(-n2c(=O)c3cc4c(=O)n(-c5ccc(C)c(C)c5)c(=O)c4c(C(=O)c4ccc(C(=O)O)cc4)c3c2=O)cc1C	85.8% (active)
NC(=O)Nc1ccccc1C(=O)NCCc1ccccc1	65% (active)
Fc1ccccc1Cn1nnc2c(NCCc3ccccn3)ncnc21	-5.2% (inactive)
O=C(N/N=C/c1ccccn1)c1ccccc1	2.8% (inactive)
COc1ccc(-c2cc(C)no2)cc1S(=O)(=O)N1CCN(c2ccccn2)CC1	-10.6% (inactive)
NN1C(=O)/C(=C2/Sc3ccccc3N2CCCS(=O)(=O)O)SC1=S	-6.6% (inactive)
COCCN1C(=O)/C(=C2/C(=O)N(CC(=O)Nc3ccccc3Cl)c3ccccc32)SC1=S	-3.5% (inactive)
COc1ccc(NC(=O)CN2C(=O)/C(=C3\SC(=S)N(CCC(=O)O)C3=O)c3ccccc32)cc1	69.2% (active)
Cc1ccc2c(C)c(C(=O)NCC(C)(C)N3CCOCC3)oc2c1C	-8.2% (inactive)
O=C(Nc1ccc2c(c1)OCO2)c1ccccc1SCC(=O)N1CCCC1	0.1% (inactive)
CC1CCCC(NC(=O)COC(=O)CCc2ccccc2)C1C (centres undefined)	-5.4% (inactive)
Cc1c([N+](=O)[O-])cc(C(=O)NCc2ccc(F)cc2)cc1[N+](=O)[O-]	-4.5% (inactive)
O=C(COc1ccccc1F)Nc1cc(S(=O)(=O)N2CCOCC2)ccc1N1CCOCC1	-1.3% (inactive)
CC(=Nc1ccccc1)c1sc2ccccc2c1O	2% (inactive)
O=C(NC(=S)Nc1ccccc1C(=O)O)c1ccc(-c2ccc(Br)cc2)o1	1.2% (inactive)
CCn1ncc(/C=N\NC(=O)COc2cc(C)cc(C)c2)c1C	-3.6% (inactive)
O=C(N/N=C/c1ccccn1)c1ccc(Cl)cc1	-5.3% (inactive)
CCOC(=O)NC(=O)C(=CNc1cccc(OC)c1)C(=O)NC(=O)OCC	-7.5% (inactive)
COc1ccc(C2CC(=O)OC3=C2C(=O)CC(C)(C)C3)c(OC)c1 (centres undefined)	-2.3% (inactive)
COc1ccc(NC(=O)CS(=O)CC(=O)NCC2OCCc3ccccc32)cc1 (centres undefined)	-5.2% (inactive)
CSc1nc(-c2ccccc2)nn1C(=O)c1ccco1	-3% (inactive)

Compound	inhibition
COc1ccc(CCNC(=O)CCC(=O)N2CCN(S(=O)(=O)c3ccccc3)CC2)cc1OC	-4.5% (inactive)
O=C(Nc1ccc2nc(-c3ccco3)c(-c3ccco3)nc2c1)N1CCCCCC1	17.4% (inactive)
COc1ccc(C2=NN(C(=O)CCC(=O)O)C(c3ccc(OC)c(OC)c3)C2)cc1 (centres undefined)	-7.5% (inactive)
CCn1c(N)nc2c1c(=O)n(C)c(=O)n2C	0.4% (inactive)
COc1ccc(/C=N/NC(=O)COc2ccc3ccccc3c2)c(C(=O)O)c1OC	-2.9% (inactive)
COCCNC(=O)c1c(CSc2ccccc2)noc1C(=O)NCc1ccccc1	-2.5% (inactive)
CC1CCN(C(=O)Cn2c(SCC(=O)Nc3nccs3)nc3ccccc32)CC1	-1% (inactive)
CS(=O)(=O)N(CC(=O)Nc1ccccc1Br)Cc1ccccc1	-4.5% (inactive)
Cn1nc(-c2ccccn2)nc2c(=O)n(C)c(=O)nc1-2	73.5% (active)
COc1cc(/C=C2/SC(=S)N(CCC(=O)Nc3ccc(C(=O)O)cc3)C2=O)cc(OC)c1OC	-0.9% (inactive)
CCC(C)NCCOCCOc1ccc(Cl)c(C)c1C (centres undefined)	76.9% (active)
CC(=O)Nc1ccc(NC(=O)CSc2ccc(C)cc2)cc1	-2.7% (inactive)
C=CCC(C(=O)OC)(C(=O)OC)c1ccccc1[N+](=O)[O-]	-9.5% (inactive)
O=C1OC(c2ccc(Br)cc2)=N/C1=C\c1ccco1	63.7% (active)
CCOc1cc(N2CCOCC2)c(OCC)cc1NC(=O)c1c(-c2ccccc2Cl)noc1C	2.6% (inactive)
COc1ccc(Cn2c3nc4ccccc4nc3c3c(=O)n(Cc4ccco4)c(C)nc32)cc1	55.8% (active)
CCOC(=O)c1ccc(NC(=O)c2nn(CC)cc2Br)cc1	-4.5% (inactive)
Cc1nn(C)c(C(=O)N/N=C/c2cccnc2)c1Cl	-2.8% (inactive)
COc1cccc2c1NC(C(=O)O)C1CC=CC21 (centres undefined)	1.7% (inactive)
CC(=O)/C=C(\C)NCCNc1c(F)c(F)c(CO)c(F)c1F	-3.3% (inactive)
O=C(CCc1c[nH]c2ccccc12)OCc1cccc([N+](=O)[O-])c1	-6% (inactive)
CCC(C)(C(=O)NC1CCCC1)N(C(=O)c1cnccn1)c1c(C)n(C)n(-c2ccccc2)c1=O (centres undefined)	1.7% (inactive)
C=CCN(CC=C)C(=S)NC(=O)/C=C/c1ccccc1	2.6% (inactive)
COc1ccc(N(CC(=O)NCCSC(C)(C)C)S(C)(=O)=O)c(OC)c1	-6.6% (inactive)

Compound	inhibition
Cc1cc([N+](=O)[O-])ccc1NC(=O)CCC(=O)N1CCCCC1	-5.2% (inactive)
COc1ccc(C2CC(c3ccc(C)cc3)=NN2C(=O)CCC(=O)O)cc1OC (centres undefined)	89.2% (active)
COc1cc(/C=C2\SC(=O)N(CC(=O)Nc3cccc(C)c3)C2=O)cc([N+](=O)[O-])c1O	4.5% (inactive)
O=S(=O)(CCc1ccncc1)C1Cc2cccc3cccc1c23 (centres undefined)	-6.1% (inactive)
CC(C)(C)c1nc(S(=O)(=O)c2ccc(Cl)cc2)c(N2CCOCC2)o1	-10.6% (inactive)
C=CCNc1nc(C(F)(F)F)nc2c1nnn2Cc1ccccc1Cl	-2.4% (inactive)
COc1ccc(-c2sc3ccccc3c2C#CC2(O)CCCCC2)cc1	-5% (inactive)
CCOc1c(O)ccc(C2NC(=O)N(C)C(C)=C2C(=O)OC)c1[N+](=O)[O-] (centres undefined)	4% (inactive)
NC(=O)c1nn(-c2ccccc2)nc1NC(=O)CSc1nnnn1-c1ccc(Cl)cc1	5.7% (inactive)
COc1ccc(C2CC(c3ccc(Br)cc3)=NN2C(=O)CCC(=O)O)cc1OC (centres undefined)	-7.6% (inactive)
CCOC(=O)c1cc(-c2ccccc2)sc1NC(=S)Nc1cccc(C)n1	5.7% (inactive)
Cc1cc(Cl)ccc1OCC(=O)OCC(=O)Nc1ccc(F)c([N+](=O)[O-])c1	62% (active)
CC(=O)OCC(=O)[C@@]1(O)CC[C@H]2[C@@H]3CCC4=CC(=O)C=C[C@]4(C)[C@H]3C(=O)C[C@@]21C	-4.3% (inactive)
CCCN1C(=O)COc2ccc(C(=O)c3ccccc3C(=O)O)cc21	-4.6% (inactive)
CCOC(=O)c1c(-c2ccc(-c3ccccc3)cc2)csc1NC(=O)C1C2CCC(O2)C1C(=O)O (centres undefined)	20.8% (inactive)
Cn1c(SCC(=O)N2CCN(c3ccccc3)CC2)nnc1-c1ccccc1	-8.4% (inactive)
COc1ccc2[nH]c(C)c(CCNC(=S)Nc3cc(C)cc(C)c3)c2c1	2.4% (inactive)
COc1ccc2[nH]c(C)c(CCNC(=S)Nc3ccccc3C)c2c1	0.8% (inactive)
COc1cc(/C=N/NC(=O)c2cc(-c3ccccc3)nc3ccccc23)ccc1O	-1.5% (inactive)
Cc1nnc(SCc2cccs2)[nH]c1=O	-5.9% (inactive)
O=C(NCc1ccccc1)c1cncc(Br)c1	67.8% (active)
Cc1ccc(CNS(=O)(=O)c2ccc(C(C)(C)C)cc2)n1C	-5.6% (inactive)
O=C(NCCCN1CCCC1=O)c1csc2ccccc12	-6.7% (inactive)
Cc1ccc(C(C(=O)NC2CCCC2)N2CCc3ccccc32)cc1 (centres undefined)	0.4% (inactive)

Compound	inhibition
CC(=O)CCn1cnc([N+](=O)[O-])n1	-3.7% (inactive)
COCCn1c(C)cc(C(=O)COc2ncnc3ccc(Br)cc23)c1C	-1.5% (inactive)
O=C(Nc1nccs1)c1ccc(S(=O)(=O)c2ccccc2)cc1	-4.6% (inactive)
Cc1cccc(OCC(=O)Nc2nnn(C)n2)c1C	-6.4% (inactive)
CC1Cc2ccccc2N1CC(=O)Nc1cccc(S(N)(=O)=O)c1 (centres undefined)	52.1% (active)
CCC(C)NCCOCCOc1ccc(Cl)cc1Br (centres undefined)	-3.3% (inactive)
CCC(=O)NC(=S)Nc1ccc(NC(=O)COc2ccccc2)cc1	-2.2% (inactive)
N#Cc1c(/N=C\c2ccc(O)c([N+](=O)[O-])c2)sc2c1CCCC2	7.9% (inactive)
CC(C)N(C(=O)CSc1nc2ccccc2n1Cc1ccccc1F)C(C)C	5.2% (inactive)
OCC1(CCc2ccccc2)CCN(Cc2cc(Cl)ccc2O)CC1	-10.5% (inactive)
N#C/C(=C/c1ccc(OCc2ccc(C(=O)O)cc2)cc1)C(=O)Nc1ccccc1	-4.6% (inactive)
c1ccc2c(c1)NC1(CCCC1)n1c-2nc2ccccc21	-16.8% (inactive)
COc1cc(C2SCC(=O)N2CCCN(C)C)cc(OC)c1OC (centres undefined)	-6.3% (inactive)
O=C1CC(c2ccccc2)CN1C(=O)c1cccnc1 (centres undefined)	-10.4% (inactive)
CCOC(=O)CC1(NC(=O)c2cc(COc3cccc(OC)c3)on2)CCCCC1	4.4% (inactive)
O=C(N=C1c2ccccc2CN1c1cccc(Cl)c1)c1cccnc1	-6.2% (inactive)
COc1cccc(C(=O)NNC(=O)C(=O)N2CCCCC2)c1	-8.5% (inactive)
COc1cccc(/C=N/NC(=O)c2ccc([N+](=O)[O-])cc2Cl)c1O	9% (inactive)
CCOc1ccccc1NC(=O)CSc1nnc(Cc2cccn2C)n1-c1ccc(F)cc1	64.9% (active)
Cc1ccc(N2CCN(CCCCN3C(=O)C4CCCN4C3=O)CC2)cc1 (centres undefined)	62.7% (active)
CCOc1cc(/C=N\NC(=O)c2ccc(NC(=O)C(C)(C)C)cc2)ccc1OC(=O)c1ccc(C)cc1	-4% (inactive)
Cc1ccc(-n2c(=O)c3sccc3n(CC(=O)NCC3CCCO3)c2=O)cc1F (centres undefined)	68.5% (active)
